Test results published in PubChem BioAssay (NCATS).
Active and inactive are the calls of the source. Calls follow the shape of the full dose curve.

What follows are molecules tested against Tumor susceptibility gene 101 protein (Homo sapiens) (UniProt Q99816) (assay: qHTS Validation Assay for Iinhibitors of HIV-1 Budding by Blocking the Interaction of PTAP/TSG101 (AID 485342)). Details: TSG101-PTAP binding, fluorescence polarization, 4-point titration; series mostly up to 115 µM.
From the text: NIH Molecular Libraries Probe Production Network [MLPCN]
NIH Chemical Genomics Center [NCGC]
PI Name: Dr. Eric Freed, NCI
Stages of the HIV-1 replication cycle, specifically virus assembly and release, provide underexploited targets for the development of novel antiviral inhibitors. The late stages of HIV-1 replication are mediated by the Gag precursor protein, Pr55Gag. Expression of Pr55Gag is both necessary and sufficient for the production of virus-like particles from Gag-expressing cells. The Gag protein hijacks key host proteins involved in endocytic machinery of the host cell to promote endosomal processing and viral budding. The budding process requires a direct interaction between a […] (PTAP) motif in the p6 domain of Gag and the cellular endosomal sorting protein known as Tsg101. In this way, the Gag PTAP motif promotes the host cells to recruit viral particles to the plasma membrane where the new viral particles are released, effectively turning the host cells into viral factories. A fluorescence anisotropy assay has been developed to quantitatively measure the PTAP-Tsg101 interaction which can be used to screen for inhibitors of this interaction.
NCGC Assay Protocol Summary:
Two uL of the Tsg101 binding domain in buffer (10 mM HEPES pH 7.5; 0.15 M NaCl, 0.01% Tween 20; 3 mM EDTA;0.1 mM TCEP) was dispensed into Greiner black MB 1536-well plates (final concentration 10 uM). Then, 23 nL of compounds or DMSO were delivered to each well using a pin tool. Finally, 2 uL of a FITC-labeled peptide containing the PTAP motif (1) in the same buffer was dispensed (50 nM final concentration) and the binding was allowed to proceed for 20 min. at r.t. Fluorescent polarization was determined using FITC excitation and polarized emission filters on a Perkin Elmer Viewlux.
Keywords: Tsg101, PTAP, Gag, HIV, fluorescent polarization, MLSMR, MLPCN, NIH Roadmap, qHTS, NCGC

Tumor susceptibility gene 101 protein (Homo sapiens), sequence (Q99816 whole entry, looked up): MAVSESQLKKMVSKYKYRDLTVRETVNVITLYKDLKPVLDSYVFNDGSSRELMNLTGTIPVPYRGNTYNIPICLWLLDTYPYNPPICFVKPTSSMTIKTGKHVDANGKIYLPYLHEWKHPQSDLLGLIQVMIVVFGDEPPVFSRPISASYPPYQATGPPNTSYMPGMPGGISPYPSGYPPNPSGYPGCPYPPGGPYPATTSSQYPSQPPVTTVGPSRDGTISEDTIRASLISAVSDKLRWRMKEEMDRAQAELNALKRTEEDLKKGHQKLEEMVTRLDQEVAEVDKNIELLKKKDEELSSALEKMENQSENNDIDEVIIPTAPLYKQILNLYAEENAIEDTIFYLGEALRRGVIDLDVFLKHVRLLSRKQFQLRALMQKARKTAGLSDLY

SMILES | outcome
CC1=C(C(=O)O)N2C(=O)[C@@H](NC(=O)C(N)c3ccccc3)[C@H]2SC1 (some centres not stated) | inactive
COc1cc2ncnc(Nc3cccc(Cl)c3)c2cc1OC | inactive
CCN(CC)CC#CCOC(=O)C(O)(c1ccccc1)C1CCCCC1 (configuration not stated) | inactive
O=C(O)C1CCCN(CCC=C(c2ccccc2)c2ccccc2)C1 (configuration not stated) | inactive
NC(=O)c1ccc2[nH]ccc2c1 | inactive
CC(=O)[C@H]1CC[C@H]2[C@@H]3CCC4=CC(=O)CC[C@]4(C)[C@H]3CC[C@]12C | inactive
N[C@@H](Cc1ccc(O)c(O)c1)C(=O)O | inactive
CC(C)NCC(O)c1ccc(NS(C)(=O)=O)cc1 (configuration not stated) | inactive
CCN(CC)CCn1c(=O)c(Cc2ccc(OC)cc2)nc2ccccc21 | inactive
Cc1ccc(S(=O)(=O)N[C@@H](Cc2ccccc2)C(=O)CCl)cc1 | inactive
CCCCS(=N)(=O)CCC(N)C(=O)O (configuration not stated) | inactive
Nc1nc(N)c2nc(CNc3ccc(C(=O)NC(CCC(=O)O)C(=O)O)cc3)cnc2n1 (configuration not stated) | inactive
COc1cc2nc(N3CCCN(C)CC3)nc(NC3CCN(Cc4ccccc4)CC3)c2cc1OC | inactive
NC(=O)c1cccc(N)c1 | inactive
CCN1CCCC1CNC(=O)c1cc(S(N)(=O)=O)ccc1OC (configuration not stated) | inactive
OCc1ccc(-c2nn(Cc3ccccc3)c3ccccc23)o1 | inactive
CC1CC2C3CCC4=CC(=O)C=C[C@]4(C)[C@@]3(F)[C@@H](O)C[C@]2(C)[C@@]1(O)C(=O)CO (some centres not stated) | inactive
